Reference: PubChem BioAssay AID1566 (Sanford-Burnham Center for Chemical Genomics, 2009)
Where “and” joins values, the source holds several entries; their conditions need not be identical. Equal values may be shown once. Out of some 290,000 compounds screened, about 1,800 (0.62%) were called active. This is one part of a sample in which actives are shown more often than they occur. Values without a mark were called inactive. Rule as the data show it: active = inhibition above about 50%; inactive = the rest.

Test: inhibition of NOD2-driven NF-kB reporter – cell-based, luminescence, uHTS, HEK293 (AID 1566)
Details: HEK293 NOD2/NF-kB luciferase reporter, at 4 µM, active compounds read high

Compared with `Nn1cnnc1SCC(=O)Nc1ccc(C2CCCCC2)cc1`, `O=C(CSCCO)Nc1ccc(C2CCCCC2)cc1` is higher in inhibition: -14.6% for the first, -8.8% for the second.

Going from `C=C1CCC[C@]2(C)C[C@H]3OC(=O)C(CNC(C)(CO)CO)[C@H]3CC12` (stereo partly drawn) to `Cc1cc(C(=O)COC(=O)c2ccccc2NCCO)c(C)n1CC1CCCO1` (stereo not drawn), the inhibition falls from 3.4% to -4.6%.

Going from `CC1(C)CC(NC(=O)c2cccc3ccccc23)CC(C)(C)N1` to `COC(=O)c1ccc(NC(=O)c2ccccc2NS(C)(=O)=O)cc1`, the inhibition rises from -1.7% to 6.5%.

First: COc1cc(C(=O)Nc2sc3c(c2C(=O)O)CCC3)cc(OC)c1OC
Second: COc1cc(C(=O)Nc2scc(-c3ccccc3)c2C(=O)O)cc(OC)c1OC
The inhibition of the first is higher: 23.1% for the first, 13.6% for the second.

Going from `COc1cc(C(=O)Nc2scc(-c3ccc(C)cc3)c2C(=O)O)cc(OC)c1OC` to `COc1ccccc1C(=O)Nc1ccc(C(=O)O)cc1`, the inhibition falls from 42.9% to -1.4%.

First: CC1CCc2c(sc(NC(=O)c3ccco3)c2C(=O)O)C1 (stereo not drawn)
Second: CCOC(=O)c1cccc(NC(=O)c2cc3ccccc3o2)c1
The inhibition of the first is higher: 36.1% for the first, -97.4% for the second.

Going from `CC(C)(C)OC(=O)C(C)(C)O/N=C(\C(=O)O)c1csc(N)n1` to `CC(=O)c1c(C)[nH]c(C(=O)Nc2nc(C)cs2)c1C`, the inhibition falls from 12.5% to -21.9%.

First: Cn1c(N/N=C/c2cc3ccccc3nc2Cl)nc2ccccc21
Second: COc1ccccc1C(=O)Nc1ccc(C(=O)c2ccccc2)cc1
The inhibition of the first is lower: -51% for the first, 4.1% for the second.

First: Clc1ccc(-c2nc3n(n2)Cc2ccccc2-3)cc1
Second: Cc1ccc(-c2nc3n(n2)Cc2ccccc2-3)cc1
The inhibition of the first is lower: -152% for the first, -79.2% for the second.

First: CCC(=O)c1ccccc1OCCN1CCN(Cc2ccccc2)CC1
Second: COc1ccccc1-n1c(SCC(=O)N2CCOCC2)nc2ccccc2c1=O
The inhibition of the first is lower: 2.5% for the first, 2.8% for the second.

Going from `O=C1OCCC1Sc1nnc(-c2ccc3c(c2)OCO3)o1` (stereo not drawn) to `O=C(c1ccc(Cl)cc1)N1CCCCC(Sc2nnc(-c3ccc4c(c3)OCO4)o2)C1=O` (stereo not drawn), the inhibition rises from 28% to 29.1%.

Compared with `CCN(CC)c1ccc2cc(C(N)=O)c(=O)oc2c1`, `CCN(CC)c1ccc2cc(C(C)=O)c(=O)oc2c1` is higher in inhibition: -17.6% for the first, -9.9% for the second.

Compared with `O=C(N/N=C/c1cccc(O)c1)C(=O)N1CCCCCC1`, `CCOc1ccccc1/C=C/C(=O)NCC(=O)N1CCC(N(C)C2CCCCC2C)CC1` (stereo not drawn) is higher in inhibition: 8.2% for the first, 9.7% for the second.

Compared with `COc1ccc(COC(=O)C2=C(C)NC(=O)NC2c2ccc(OC)cc2)cc1` (stereo not drawn), `COc1ccc(COC(=O)C2=C(C)NC(=O)NC2c2ccc(O)cc2)cc1` (stereo not drawn) is lower in inhibition: 17.9% for the first, 5.6% for the second.

Going from `O=C(CN1CCN(S(=O)(=O)c2ccc(Cl)cc2)CC1)NC1CCCC1` to `Cn1c(=O)oc2cc(S(=O)(=O)NCCC(=O)NC3CCCC3)ccc21`, the inhibition rises from -2.2% to -0.1%.

First: C#CC(=O)N(c1cc(OC)ccc1OC)C(C(=O)NC1CCCC1)c1cccs1 (stereo not drawn)
Second: C#CC(=O)N(c1ccc(OC)c(OC)c1)C(C(=O)NC1CCCC1)c1cccs1 (stereo not drawn)
The inhibition of the first is higher: 17% for the first, -0.2% for the second.

Going from `CC(=O)c1c(C)[nH]c(C(=O)Nc2nc(-c3ccc(Cl)cc3)cs2)c1C` to `CC(C)(C)N=C1NN=C(c2ccc(Cl)cc2)CS1`, the inhibition falls from 31.2% to -99%.

First: CCCNC(=O)CCCN1C(=O)c2ccccc2Sc2ncccc21
Second: CCCCN(CC)CCCNC(=O)Cn1nc(Cc2ccncc2)c2ccccc2c1=O
The inhibition of the first is higher: 7.1% for the first, 2.4% for the second.

Compared with `COc1ccc(-n2c(-c3ccc(Br)cc3)c[n+]3c2CCc2ccccc2-3)cc1`, `COc1ccc(-n2c(-c3ccc(C)cc3)n[nH]c2=S)cc1` is lower in inhibition: 31.4% for the first, -6.4% for the second.

Compared with `Cc1ccc(C(=O)OCC(=O)c2cc(C)n(CC3CCCO3)c2C)cc1` (stereo not drawn), `Cc1cc(C(=O)COC(=O)c2ccc(O)cc2)c(C)n1CC1CCCO1` (stereo not drawn) is lower in inhibition: 18.2% for the first, -113% for the second.

First: COCCn1c(C)cc(C(=O)COC(=O)c2ccc(Br)o2)c1C
Second: COCCn1c(C)cc(C(=O)COC(=O)c2ccc[nH]c2=O)c1C
The inhibition of the first is lower: 4.7% for the first, 29.6% for the second.

Compared with `CSc1ncccc1C(=O)OCC(=O)c1cc(C)n(CC2CCCO2)c1C` (stereo not drawn), `COCCN=C1NN=C(c2cc(C)n(CC3CCCO3)c2C)CS1` (stereo not drawn) is higher in inhibition: 5.9% for the first, 19.4% for the second.

Going from `O=C(CC1C(=O)NCCN1C(=O)Nc1ccc(Cl)cc1)Nc1ccc(F)cc1` (stereo not drawn) to `Cc1ccccc1OCC(=O)Nc1ccc(C(=O)Nc2ccccc2C(=O)O)cc1`, the inhibition rises from 8.1% to 33.3%.

Going from `COc1ccc(C/C(C)=N/NC(=O)c2cccnc2)cc1` to `COc1ccc(NC(=O)CO/N=C(\C)c2cccs2)cc1`, the inhibition falls from -5.6% to -10.2%.

Going from `COc1ccc(CNCCNC(=O)c2nonc2N)cc1OC` to `CCOc1ccc(/C=N/n2c(C)nnc2C)cc1OC`, the inhibition falls from 11.4% to 8%.

Compared with `Cc1ccc(S(=O)(=O)Nc2ccccc2C(=O)N2CCN(C)CC2)cc1`, `COC(=O)c1ccccc1NS(=O)(=O)c1ccc(NC(C)=O)cc1` is lower in inhibition: 4% for the first, 1.9% for the second.

First: O=C(Nc1ccccc1)Nc1cccc(C(F)(F)F)c1
Second: O=C(Nc1ccncc1)Nc1cccc(C(F)(F)F)c1
The inhibition of the first is lower: -38.6% for the first, 18% for the second.

Compared with `O=S(=O)(c1ccc(NCc2ccc(F)cc2)nc1)N1CCCC1`, `CC(OC(=O)Cc1ccc(Cl)cc1)C(=O)NCCC1=CCCCC1` (stereo not drawn) is higher in inhibition: 12.4% for the first, 17.9% for the second.

Going from `Cc1cc(C(=O)Nc2ccccc2C(=O)O)ccc1NC(=O)COc1cccc(C)c1C` to `Cc1ccc(C(=O)OCc2cc3ccccc3[nH]c2=O)cc1`, the inhibition falls from 47.7% to 3.6%.

Going from `c1ccc(CCSc2nccn2-c2ccccc2)cc1` to `O=C(CCSc1nc(-c2ccco2)cc(C(F)(F)F)n1)N1CCN(c2ccccc2)CC1`, the inhibition rises from -141% to -17.1%.

Going from `CCCc1cc(=O)oc2c3c(c(Cl)cc12)OCN(CCCO)C3` to `C#CCOc1c(Cl)cc(/C=C2/C(=O)ON=C2C)cc1OC`, the inhibition rises from -64.8% to 6.6%.

First: CC(C)C(c1nnnn1C1CCCCC1)N1CCOCC1 (stereo not drawn)
Second: CN(C(=O)Cn1nnc2ccccc2c1=O)C1CCCCC1
The inhibition of the first is lower: 0.1% for the first, 6.8% for the second.

Going from `O=C(c1ccc(N2CCN(C(=O)c3ccc(F)cc3F)CC2)cc1)c1cccc(F)c1` to `Cc1ccc(-c2noc(C3CCCN(C(=O)c4ccc(Cl)cc4)C3)n2)o1` (stereo not drawn), the inhibition falls from 10.3% to -1.8%.

Going from `COCCn1c(C)cc(C2=NNC(=NC(C)(C)C)SC2)c1C` to `COCCn1c(C)cc(C2=NNC(=Nc3ccccc3)SC2)c1C`, the inhibition falls from 4.6% to -146%.

Compared with `Cc1cc(C2=NNC(=NCCc3ccccc3)SC2)c(C)n1CC1CCCO1` (stereo not drawn), `C=CCn1c(C)cc(C2=NNC(=NCc3ccccc3)SC2)c1C` is lower in inhibition: -32.5% for the first, -78% for the second.

First: COCCCN=C1NN=C(c2cc(C)n(Cc3ccccc3Cl)c2C)CS1
Second: COCCn1c(C)cc(C2=NNC(=Nc3ccc(Cl)cc3Cl)SC2)c1C
The inhibition of the first is lower: -30.7% for the first, 8.7% for the second.

First: COCCn1c(C)cc(C2=NNC(=Nc3ccc(OC)cc3)SC2)c1C
Second: C=CCn1c(C)cc(C2=NNC(=Nc3ccc(C)cc3)SC2)c1C
The inhibition of the first is lower: -9.9% for the first, 3% for the second.

First: COc1ccc(CCN=C(N)Nc2nc(C)cc(C)n2)cc1
Second: COc1ccc(-c2nnc(SCC(=O)NC3CCCCC3)o2)cc1
The inhibition of the first is higher: 8.4% for the first, 6% for the second.

First: COCCn1c(Cc2cccn2C)nnc1SCC(=O)NCc1ccc2c(c1)OCO2
Second: CCOC(=O)CNC(=O)CSc1ccc2nnc(-c3ccc(F)cc3)n2n1
The inhibition of the first is lower: 5.3% for the first, 8.4% for the second.

First: Cc1cc(C2=NNC(=Nc3ccccc3)SC2)c(C)n1C
Second: CCN=C1NN=C(c2ccc(C)cc2)CS1
The inhibition of the first is higher: -60.1% for the first, -71.4% for the second.

`CCOc1ccccc1N(CC(=O)NCC1CCCO1)C(=O)CNS(=O)(=O)c1ccccc1` (stereo not drawn) showed an inhibition of -15.5%.

In the case of `O=C(O)CSCC(=O)Nc1ccc(C2CCCCC2)cc1`, the inhibition is reported as 73.5% (active).
For `CCn1c(C)nc2cc(-c3nc4n(n3)Cc3ccccc3-4)ccc21`, the inhibition was 93% (active).
With `O=C1CCCCC1Sc1nnc(-c2ccc3c(c2)OCO3)o1` (stereo not drawn) the inhibition was 71.3% (active).
In the case of `CCN(CC)c1ccc2cc(NC(=O)CCC(=O)O)c(=O)oc2c1`, the inhibition is reported as 57.1% (active).
For `COc1ccc(COC(=O)C2=C(C)NC(=O)NC2c2ccc(F)cc2)cc1` (stereo not drawn), the inhibition was 50.5% (active).
For `C#CC(=O)N(c1ccc(OC)cc1OC)C(C(=O)NC1CCCC1)c1cccs1` (stereo not drawn), the inhibition was 62% (active).
With `COc1ccccc1-n1c(-c2ccccc2)c[n+]2c1CCc1ccccc1-2` the inhibition was 49% and 41.3%.
In the case of `Cc1ccc(-n2c(-c3ccccc3)c[n+]3c2CCc2ccccc2-3)c(C)c1`, the inhibition is reported as 56.2% (active).
For `COCCn1c(C)cc(C(=O)COC(=O)c2ccccc2Br)c1C`, the inhibition was 68.7% (active).
With `Cc1cc(C(=O)COC(=O)c2cccnc2Cl)c(C)n1CC1CCCO1` (stereo not drawn) the inhibition was 55.8% (active).
With `COc1ccccc1C(=O)Nc1ccc(C(=O)Nc2ccccc2C(=O)O)cc1` the inhibition was 59.6% (active).
For `C=CCN=C1NN=C(c2cc(C)n(CCOC)c2C)CS1`, the inhibition was 65.1% (active).
In the case of `C=CCN=C1NN=C(c2cc(C)n(CC=C)c2C)CS1`, the inhibition is reported as 73.6% (active).
In the case of `COCCn1c(C)cc(C2=NNC(=Nc3ccccc3F)SC2)c1C`, the inhibition is reported as 61.6% (active).
With `COCCn1c(C)cc(C2=NNC(=NC3CC3)SC2)c1C` the inhibition was 94% (active).
For `C=CCn1c(C)cc(C2=NNC(=NC(C)(C)C)SC2)c1C`, the inhibition was 63.3% (active).
With `C=CCn1c(C)cc(C2=NNC(=NCC)SC2)c1C` the inhibition was 92.6% (active).
